Pyk2 oligo antag – antagonists of Pyk2 self-association, primary screen, Q293 cells, FERM NanoBiT luminescence, HTS. active compounds read low. z-score (the deposit names both 25 µM and 10 µM). 0.83% of 99,000 active;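 active = Z-score of -3 or lower, scaled per plate to the spread of control and sample wells; inactive = z-score above -3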;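 also: negative z-score means lost luminescence so less FERM oligomerization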
Target sequence (Q14289 whole entry, looked up): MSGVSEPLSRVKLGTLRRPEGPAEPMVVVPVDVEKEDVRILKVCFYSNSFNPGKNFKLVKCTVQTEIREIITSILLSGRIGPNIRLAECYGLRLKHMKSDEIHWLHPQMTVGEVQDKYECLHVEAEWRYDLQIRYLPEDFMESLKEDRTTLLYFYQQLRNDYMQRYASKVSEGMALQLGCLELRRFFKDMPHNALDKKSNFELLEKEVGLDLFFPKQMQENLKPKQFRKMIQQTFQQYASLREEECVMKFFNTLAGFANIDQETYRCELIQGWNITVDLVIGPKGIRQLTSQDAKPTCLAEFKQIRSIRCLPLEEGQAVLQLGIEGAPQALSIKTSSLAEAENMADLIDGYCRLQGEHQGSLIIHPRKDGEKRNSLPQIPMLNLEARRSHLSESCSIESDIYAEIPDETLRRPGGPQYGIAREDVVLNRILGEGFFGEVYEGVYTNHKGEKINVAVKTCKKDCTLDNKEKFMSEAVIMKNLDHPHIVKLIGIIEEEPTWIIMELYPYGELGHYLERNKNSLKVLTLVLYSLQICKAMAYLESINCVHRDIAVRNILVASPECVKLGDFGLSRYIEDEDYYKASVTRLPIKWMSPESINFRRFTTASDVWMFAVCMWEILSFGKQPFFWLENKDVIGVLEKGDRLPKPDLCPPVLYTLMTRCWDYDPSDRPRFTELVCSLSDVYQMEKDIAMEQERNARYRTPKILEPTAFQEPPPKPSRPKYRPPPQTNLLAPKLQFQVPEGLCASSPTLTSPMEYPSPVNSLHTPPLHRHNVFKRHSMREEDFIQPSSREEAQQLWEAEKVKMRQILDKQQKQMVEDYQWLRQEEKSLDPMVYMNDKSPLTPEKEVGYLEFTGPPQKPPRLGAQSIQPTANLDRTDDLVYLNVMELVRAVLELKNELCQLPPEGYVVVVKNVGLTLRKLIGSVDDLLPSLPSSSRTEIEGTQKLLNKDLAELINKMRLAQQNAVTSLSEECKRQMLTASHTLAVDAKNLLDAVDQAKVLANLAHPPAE
CYP2C9 inhib – blockers of cytochrome P450 2C9 activity – biochemical, luminescence, ADME assay, primary screen; P11712; CYP2C9 Supersomes, luciferin-H conversion; inhibition, % at 5 µM; 20% of 96,000 active; AID 777, 2007;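 active = blocking of liver enzyme CYP2C9 beyond about 50% at 5 µM, limit read from the data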
CYP2C19 inhib – blockers of cytochrome P450 2C19 activity – biochemical, luminescence, ADME assay, primary screen; P33261; CYP2C19 Supersomes, luciferin-H EGE luminescence, 30 min; inhibition, % at 5 µM; 21% of 96,000 active; AID 778, 2007;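 active = CYP2C19 inhibition above a set limit at 5 µM in the primary screen, cut at about 50% in these data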;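 also: plate controls were negative control wells for no effect and 2.5 mM tranylcypromine positive control for full effect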
CYP2C9 activ – human CYP2C9 activators, primary screen, biochemical, luminescence; Cytochrome P450 2C9 (Homo sapiens), P11712; activation factor at 5 µM; recombinant CYP2C9, luciferin-H conversion; active compounds read high; factor 1 = untreated enzyme, 0 = blocked; 1.4% of 96,000 active;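 active = activation factor of 2 or more for CYP2C9 at a 5 µM dose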;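 also: 0 = sulfaphenazole-blocked wells and 1 = vehicle-only wells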
CYP2C19 activ – human CYP2C19 activators, primary screen, biochemical, luminescence; recombinant CYP2C19, luciferin-H EGE luminescence; active compounds read high; 0 = fully inhibited enzyme, 1 = untreated enzyme; activation factor at 5 µM; 96,000 tested, under 10 active; AID 1025, 2008;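 active = activation factor of at least 2 at 5 µM in the primary screen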;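 also: 0 = wells with 2.5 mM tranylcypromine and 1 = vehicle-only wells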
An asterisk follows results filed as active; nt = not tested or not shown. Shown are actives, neighbours in structure and some others; about 28% of the full set was active somewhere.

SMILES	Pyk2 oligo antag	CYP2C9 inhib	CYP2C19 inhib	CYP2C9 activ	CYP2C19 activ
O=C(Nc1ccccc1-c1ccccc1)c1cccc([N+](=O)[O-])c1	-1	42	91*	0.6	0.1
CCc1ccc(NC(=O)N(CCOC)C2CCN(C(C)=O)CC2)cc1	0.49	-17	8	1.2	0.9
CC(=O)Nc1ccc(OCC(O)Cn2nc(C)c(Br)c2C)cc1 (stereo not drawn)	0.36	nt	nt	nt	nt
CCCCN1C(=O)C(NC(C)=O)c2ccccc21 (stereo not drawn)	0.07	-14	-6	1.1	1.1
Cc1csc(NC(=O)CSc2nnc3ncccn23)n1	1.3	5	15	0.9	0.8
CCOC(=O)C1CCCN(C(=S)Nc2cc(C)cc(C)c2)C1 (stereo not drawn)	0.38	13	70*	0.9	0.3
Cc1ccc(OCCNC(=O)c2ccco2)cc1C	0.84	10	26	0.9	0.7
CCc1c(C)nc(N)n2c(SCC(=O)N3CCN(c4ccccc4OC)CC3)nnc12	nt	20	32	0.8	0.7
CC(=O)Nc1nc(COc2ccc3ccccc3c2)cs1	-0.4	-13	37	1.1	0.6
COC(=O)c1ccc2ccn(CC(=O)NC3CCCCC3)c2c1	0.29	44	26	0.6	0.7
COC(=O)C(C)Sc1nnc(-c2ccncc2)o1 (stereo not drawn)	-0.51	20	89*	0.8	0.1
CC(C)(C)Nc1nc(NC(C)(C)C)nc(-n2ccnc2)n1	-2.2	63*	36	0.4	0.6
COc1cccc2[nH]c3c(N4CCCC(C)C4)ncnc3c12 (stereo not drawn)	0.44	33	38	0.7	0.6
O=C(Nc1ncc(Br)s1)C(Cc1ccccc1)n1cccc1 (stereo not drawn)	nt	97*	88*	0	0.1
COc1ccc(N(C(=O)c2ccc(Br)o2)C2C=CS(=O)(=O)C2)cc1 (stereo not drawn)	2.2	11	38	0.9	0.6
O=C(Nc1ccc(S(=O)(=O)N2CCCCCC2)cc1)c1ccc(Br)o1	-1.1	45	25	0.6	0.8
CC1Oc2ccccc2N(CC(=O)c2cccc(Cl)c2)C1=O (stereo not drawn)	0.02	93*	97*	0.1	0
CC(NC(=O)Nc1ccccc1)C(c1cccs1)N1CCN(C)CC1 (stereo not drawn)	nt	-3	-3	1	1
Cc1csc(NC(=O)CCc2nc3ccccc3s2)n1	-0.66	-77	83*	1.8	0.2
Cc1ccc(Cl)cc1NC(=O)CSC(N)=O	0.75	27	72*	0.7	0.3
COc1ccc(NC(=O)CN2CCC(C)CC2)cc1	-0.79	3	89*	1	0.1
COc1ccc(C(=O)COC(=O)[C@H](C)Nc2ccc(C(F)(F)F)cc2[N+](=O)[O-])cc1	0.46	75*	29	0.2	0.7
Cc1ccc(/C=c2/sc3nnc(-c4ccccc4Cl)n3c2=O)o1	-0.58	68*	65*	0.3	0.4
CC(=O)Nc1ccc(S(=O)(=O)N2CCN(C(=O)N3CCCCCC3)CC2)cc1	0.05	51*	23	0.5	0.8
CCN1CCN(c2nc3c(C)cccn3c(=O)c2/C=C(\C#N)S(=O)(=O)c2ccc(C)cc2)CC1	-1.6	89*	33	0.1	0.7
SMILES	Pyk2 oligo antag	CYP2C9 inhib	CYP2C19 inhib	CYP2C9 activ	CYP2C19 activ
Cn1ccs/c1=N\S(=O)(=O)c1ccc(Br)cc1	-0.24	-141	37	2.4*	0.6
COc1cc(OC)cc(C(=O)Nc2ncc3c(n2)CC(C)CC3=O)c1 (stereo not drawn)	-0.05	-11	2	1.1	1
Cc1nn2cc(-c3ccccc3)nc2s1	-0.12	1	22	1	0.8
O=C(CCn1cnc2ccccc2c1=O)Nc1ccc(S(=O)(=O)N2CCCC2)cc1	-0.31	41	5	0.6	0.9
COC(=O)c1[nH]c2ccccc2c1NC(=O)CN1CC(C)OC(C)C1 (stereo not drawn)	0.56	-11	-9	1.1	1.1
CSc1cc(-c2ccccc2)n(Cc2c(Cl)cccc2Cl)c(=O)c1C#N	-1.2	75*	23	0.2	0.8
CCOC(=O)C1CCN(C(=O)COc2ccc(Br)cc2)CC1	1.2	65*	82*	0.4	0.2
COC(=O)CSc1nc(C2CC2)cc(C(F)(F)F)c1C#N	-0.83	0	66*	1	0.3

Source: PubChem
